Test systems include HCT-15 colon; HT29 colon; SNB-75 CNS; SNB-19 CNS; U251 CNS; PC-3 prostate; SK-MEL-5 melanoma; UACC-62 melanoma; LOX IMVI melanoma; SK-MEL-28 melanoma.
What all share (assay): NCI-60 one-dose screen, 48 h (100 = growth as untreated, 0 = no growth, -100 = all killed)
Common to all, as to details: 10 µM unless noted

The panel holds about 83,000 compounds, 20% with a hit somewhere; the sample as a whole holds those more often.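 Cells were grown in 96-well plates and exposed to the test compound at a single concentration for 48 hours; results are reported as percent growth, with values below 10 considered active.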 Values without a mark were called inactive. The source made the active and inactive calls.

`COc1cccc(-c2nc3sccn3c2-c2ccnc(NCCN3CCCNS3(=O)=O)n2)c1`: the growth was 97.1% in the assay with HCT-15 colon; 45.2% in the assay on HT29 colon; 88.4% in the assay with SNB-75 CNS; 127% in the assay with SNB-19 CNS; 112% in the assay with U251 CNS; 94.4% in the assay with PC-3 prostate. Moreover, the growth in the assay on SK-MEL-5 melanoma was 80.8%; in the assay on UACC-62 melanoma it was 9.99% (active); in the assay on LOX IMVI melanoma it was 35%; in the assay with SK-MEL-28 melanoma it was 44.1%.

With `Cc1c2c(cc3c1[nH]c1ccccc13)C=NCC2`, the growth is 95.1% in the assay with HCT-15 colon; 61.2% with HT29 colon; 84% with SNB-75 CNS; 93.4% with SNB-19 CNS; 92.5% in the assay on U251 CNS; 91% with PC-3 prostate. Moreover, the growth was 88.1% in the assay on SK-MEL-5 melanoma, 107% with UACC-62 melanoma, 87.4% with LOX IMVI melanoma and 118% in the assay on SK-MEL-28 melanoma.

Turning to `CCOC(=O)c1ccc(NC(=O)CSC(N)=O)cc1`, the growth in the assay with HCT-15 colon is 99.4%; in the assay with HT29 colon it was 126%; in the assay on SNB-75 CNS, 149%; in the assay with SNB-19 CNS, 91.1%; in the assay on U251 CNS it was 94.1%; with PC-3 prostate, 85.6%. Further, the growth is 103% with SK-MEL-5 melanoma, 96.8% in the assay on UACC-62 melanoma, 85.7% in the assay with LOX IMVI melanoma and 128% in the assay on SK-MEL-28 melanoma.

For `N=C(N)c1ccc(-c2ccc(-c3cccs3)s2)cc1F`, the growth in the assay with HCT-15 colon was -66.8% (active); in the assay on HT29 colon, -82.1% (active); in the assay on SNB-75 CNS, -96.5% (active); with SNB-19 CNS, -65.1% (active); in the assay on U251 CNS it was -86.6% (active); in the assay on PC-3 prostate, -72.4% (active). The growth was -98% (active) in the assay with SK-MEL-5 melanoma, -79.7% (active) in the assay with UACC-62 melanoma, -76.7% (active) with LOX IMVI melanoma and -96% (active) in the assay with SK-MEL-28 melanoma.

In the case of `O=[N+]([O-])c1ccc(SSc2ccc([N+](=O)[O-])cc2Cl)c(Cl)c1`, the growth was 105% with HCT-15 colon; 98.2% in the assay on HT29 colon; 84% in the assay on SNB-75 CNS; 99.5% in the assay with SNB-19 CNS; 89.6% with U251 CNS; 93.2% in the assay with PC-3 prostate. Moreover, the growth in the assay on SK-MEL-5 melanoma was 95.5%; with UACC-62 melanoma, 79.7%; in the assay on LOX IMVI melanoma it was 77.3%; in the assay on SK-MEL-28 melanoma, 109%.

Take `Nc1c(C(=O)C[C@@H](N)CO)ccc2c1C(=O)CCO2`: the growth in the assay on HCT-15 colon is 6.97% (active); in the assay with HT29 colon, -3.16% (active); with SNB-75 CNS it was 86.2%; in the assay on SNB-19 CNS, 27.4%; in the assay on U251 CNS it was 16.7%; in the assay on PC-3 prostate, 57%. For the same compound, the growth in the assay on SK-MEL-5 melanoma was 60.8%; in the assay on UACC-62 melanoma, 30.5%; in the assay with LOX IMVI melanoma, -61.7% (active); in the assay with SK-MEL-28 melanoma, 39.1%.

`Cn1cnc([N+](=O)[O-])c1S(=O)(=O)Oc1cccc2ccccc12`: the growth with HCT-15 colon was 1.87% (active); in the assay with HT29 colon, 10.9%; with SNB-75 CNS it was 83.2%; in the assay on SNB-19 CNS, 98.8%; in the assay on U251 CNS, 57.6%; with PC-3 prostate it was 57.4%. The growth in the assay with SK-MEL-5 melanoma was 93%; with UACC-62 melanoma, 80.7%; with LOX IMVI melanoma, -45.1% (active); in the assay with SK-MEL-28 melanoma it was 85.1%.

Regarding `COc1cc(CN2CCC(N3CCCC3=O)c3ccccc32)cc(OC)c1OC` (stereo not given), the growth in the assay with HCT-15 colon was 108%; with HT29 colon, 80.5%; with SNB-75 CNS, 84.1%; with SNB-19 CNS, 83.6%; in the assay with U251 CNS, 85.5%; with PC-3 prostate it was 66%. The growth with SK-MEL-5 melanoma is 40.5%; with UACC-62 melanoma it was 64.4%; in the assay with LOX IMVI melanoma, 76.3%; in the assay with SK-MEL-28 melanoma, 98.2%.

Consider `COc1ccc(CC2c3cc(OC)c(OC)cc3CC[N+]2(C)CCC(=O)OCCCCCOC(=O)CC[N+]2(C)CCc3cc(OC)c(OC)cc3C2Cc2ccc(OC)c(OC)c2)cc1OC` (stereo not given), for which the growth was 102% in the assay on HCT-15 colon; 96% in the assay on HT29 colon; 63.4% in the assay with SNB-75 CNS; 104% in the assay on SNB-19 CNS; 93.4% in the assay with U251 CNS; 90.3% in the assay with PC-3 prostate. For the same compound, the growth with SK-MEL-5 melanoma was 87.4%; with UACC-62 melanoma, 93.3%; with LOX IMVI melanoma, 81%; in the assay on SK-MEL-28 melanoma, 99.8%.

In the case of `CC(C)(c1ccccc1)c1cc(O)c(C(C)(C)c2ccccc2)cc1O`, the growth in the assay with HCT-15 colon is 21.3%; in the assay on HT29 colon, 15.8%; in the assay with SNB-75 CNS, 43.5%; with SNB-19 CNS, 37.8%; in the assay with U251 CNS, 36.5%; with PC-3 prostate, 16.9%. Besides, the growth is 11.3% with SK-MEL-5 melanoma, 20.6% with UACC-62 melanoma, 32.7% in the assay with LOX IMVI melanoma and 53.2% in the assay on SK-MEL-28 melanoma.

For `O=C(CCCCCCN1CC(=O)N2[C@@H](c3ccc(Cl)c(Cl)c3)c3[nH]c4ccccc4c3C[C@H]2C1=O)NO`, the growth in the assay on HCT-15 colon was 92.3%; with HT29 colon, 33.8%; with SNB-75 CNS it was 6.3% (active); in the assay with SNB-19 CNS, 54.3%; with U251 CNS, 40.5%; in the assay with PC-3 prostate, 25.7%. For the same compound, the growth was 51.3% in the assay on SK-MEL-5 melanoma, 35.2% in the assay on UACC-62 melanoma, -55.2% (active) in the assay with LOX IMVI melanoma and 52.4% in the assay with SK-MEL-28 melanoma.

For `CN1C2CCC1/C(=C\c1ccc(Cl)cc1)C(=O)/C2=C/c1ccc(Cl)cc1`, the growth was 54.2% in the assay on HCT-15 colon; 47.1% in the assay with HT29 colon; 71.6% with SNB-75 CNS; 64.1% with SNB-19 CNS; 13.6% in the assay on U251 CNS; 51.8% in the assay on PC-3 prostate. Further, the growth was 66.9% in the assay on SK-MEL-5 melanoma, 47.4% in the assay with UACC-62 melanoma, 35.1% in the assay on LOX IMVI melanoma and 91.6% in the assay with SK-MEL-28 melanoma.

Take `COc1cc(OC)c(C(=O)/C=C/c2cccc(OC(C)=O)c2)cc1CC=C(C)C`: the growth with HCT-15 colon is 55%; in the assay with HT29 colon it was 84.2%; in the assay on SNB-75 CNS, 77.5%; in the assay on SNB-19 CNS it was 101%; in the assay with U251 CNS it was 44.6%; in the assay on PC-3 prostate it was 36%. Moreover, the growth with SK-MEL-5 melanoma is 64.2%; in the assay with UACC-62 melanoma it was 47.3%; in the assay on LOX IMVI melanoma it was 48.3%; in the assay with SK-MEL-28 melanoma it was 67.8%.
